# In all, about 35,000 sequences were measured (“fluorescence intensity (a.u.)”: median about 10,000, highest 2% from about 52,000 on). For the sample, the highest values were picked, then their nearest neighbours and some sequences at random.
# Biological target: T1, OsWOX13 (Oryza sativa, UniProt Q5QMM3 1-267)
# T1 sequence: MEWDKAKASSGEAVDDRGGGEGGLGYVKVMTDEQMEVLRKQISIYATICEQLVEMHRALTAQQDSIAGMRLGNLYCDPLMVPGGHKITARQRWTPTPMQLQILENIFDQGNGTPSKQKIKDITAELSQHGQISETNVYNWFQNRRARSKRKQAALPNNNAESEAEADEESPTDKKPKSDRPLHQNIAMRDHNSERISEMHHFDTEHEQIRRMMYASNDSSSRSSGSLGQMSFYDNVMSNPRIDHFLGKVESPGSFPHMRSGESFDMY
# Experiment: protein-binding microarray (RPBM); PBS, 2% BSA, 51.3 ng/ul salmon testes DNA, 50 uM zinc acetate, 200 nM TF, 25 C, 1 h; high values mean tight binding
# Settings: protein: recombinant; tags: N-terminal polyhistidine and DsRed monomer fusion (pET32a); label: CyDye5-dUTP incorporated in the synthesized complementary strand; 3' TTTTT single-stranded linker to array surface; dsDNA, one strand shown
# Method in brief: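 Binding signal is reported as fluorescence intensity per feature (arbitrary units) from an Axon 4000B scanner. Incubation used 200 nM of each Ni–NTA-purified, N-terminally polyhistidine- and DsRed-fused transcription factor from E. coli BL21-CodonPlus on a double-stranded custom Agilent array for 1 h at 25 °C, with 50 µM zinc acetate in the buffer, followed by washing.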
row,Sequence,binding signal
1,AAGCTATTAGATTGGCTATAGATGAATTGAAGTTAGTAGTCGGAGTCACCTAGTGCAG,26100 fluorescence intensity (a.u.)
2,TCACATTGATATTAATTAATCTAGATAAATATATATATGTCGGAGTCACCTAGTGCAG,17200 fluorescence intensity (a.u.)
3,TGTTAACCAGATTTATTATATTTGAAAATGTCACCTCCAACGGAGTCACCTAGTGCAG,8160 fluorescence intensity (a.u.)
4,GGTTTAAATTTTAAAAGTTTGATCAAATATTATCCTAAACCGGAGTCACCTAGTGCAG,4900 fluorescence intensity (a.u.)
5,TCCTTGATTTCTCCCCTCTCTCTGTCATTTCTCTCTTCCTCGGAGTCACCTAGTGCAG,13500 fluorescence intensity (a.u.)
6,TATTGATTAAATTTAATTTATAGATAGACTAATATTTTACCGGAGTCACCTAGTGCAG,29800 fluorescence intensity (a.u.)
7,GGATGAAATTAGCCCATCAGCAATTACGTGTAGGCCGTAGCGGAGTCACCTAGTGCAG,3690 fluorescence intensity (a.u.)
8,ACACTAATAGGTCATGTCCATTTCCATCCCATTTCCATTGCGGAGTCACCTAGTGCAG,7050 fluorescence intensity (a.u.)
9,AAACGATTGATCACAATCCACGCATCGTGCCTCTCTCGCCCGGAGTCACCTAGTGCAG,14300 fluorescence intensity (a.u.)
10,TTTTATAATTCGATGACAAATTGAGAGACCTTGGGTGTACCGGAGTCACCTAGTGCAG,13200 fluorescence intensity (a.u.)
11,AGCAAAATTGATTGCTAATCTTCGGTGTCCAGCAGAGCCCCGGAGTCACCTAGTGCAG,64900 fluorescence intensity (a.u.)
12,AAGATTGGGCTGTTCATTAATCAAATTATTCTATGTGTCTCGGAGTCACCTAGTGCAG,11900 fluorescence intensity (a.u.)
13,TAAAACTTATTTCTTGATAGATCAATCCCAGATTACAATGCGGAGTCACCTAGTGCAG,8210 fluorescence intensity (a.u.)
14,ATAACTTTTAATTTAAGCTAATTTTATTTCTGCCGGACATCGGAGTCACCTAGTGCAG,19600 fluorescence intensity (a.u.)
15,AATGATTGAAGGATATCCATTTGAATGATGGTATGCTTTACGGAGTCACCTAGTGCAG,43000 fluorescence intensity (a.u.)
16,AGAGATTATTGAATATTGTTGCGATGACTTATAATCTTATCGGAGTCACCTAGTGCAG,5070 fluorescence intensity (a.u.)
17,ATGGTTTGACTTGGATAAACTGGATTCTTAACTCAAACCTCGGAGTCACCTAGTGCAG,3410 fluorescence intensity (a.u.)
18,CTTAATTAATTAATAGCAGCAGCAATGCCACTGTGGCCATCGGAGTCACCTAGTGCAG,53500 fluorescence intensity (a.u.)
19,GCCTGATTATCCATTGTTCATCCTGCCATATTGATTTCAGCGGAGTCACCTAGTGCAG,30300 fluorescence intensity (a.u.)
20,ATAATTTTGAAATTATTAACATGATATAAATGAGATAGAGCGGAGTCACCTAGTGCAG,16200 fluorescence intensity (a.u.)
21,CTTGTTATTGAATAATGGATTAACTAACTAATAACTAACGCGGAGTCACCTAGTGCAG,12800 fluorescence intensity (a.u.)

row,Sequence,binding signal
1,TTATAATTACTACATTATAATAAAAGTAAAATTGTATTTACGGAGTCACCTAGTGCAG,12100 fluorescence intensity (a.u.)
2,GTGATTGATATCGATTCTGATTGATGCCTTTGCCTGGTACCGGAGTCACCTAGTGCAG,57000 fluorescence intensity (a.u.)
3,AAAAGAAGTTAATTATAATTAATTGTGATAAGAGGATAGACGGAGTCACCTAGTGCAG,29400 fluorescence intensity (a.u.)
4,ACAAAGTAATTGATTTCTTGTGTGAGGCCTTGTTTAGATCCGGAGTCACCTAGTGCAG,53400 fluorescence intensity (a.u.)
5,TCTAATTGGCTTACTTAATATGATTCGATCCTACAACCTCCGGAGTCACCTAGTGCAG,53700 fluorescence intensity (a.u.)
6,GTGGTTGTATTAAATATATTGATAGTTAGGTATATGAATACGGAGTCACCTAGTGCAG,4110 fluorescence intensity (a.u.)
7,TATACAATTATTTAAACAAAATTACCACTTTGCTACAACTCGGAGTCACCTAGTGCAG,8450 fluorescence intensity (a.u.)
8,TAGATTGATTGTTACTCCGTACATAACCTTGTCTTCTTCGCGGAGTCACCTAGTGCAG,55400 fluorescence intensity (a.u.)
9,TTAATTAATTAATTTTCTTCCTAAACATATCCGCTAATCCCGGAGTCACCTAGTGCAG,53500 fluorescence intensity (a.u.)
10,TTGGGTGGCAATTATTAATCAGTCATGTCATTCAACTAGACGGAGTCACCTAGTGCAG,11700 fluorescence intensity (a.u.)
11,GTAATTGCGGCCCATTAACCTAAATGGGCCGATCGAGTGGCGGAGTCACCTAGTGCAG,4580 fluorescence intensity (a.u.)
12,TTACAGATTGGCCCCTGTATTTCTCTCTCTCGTCTCTCCTCGGAGTCACCTAGTGCAG,24800 fluorescence intensity (a.u.)
13,GCAAATGGATTGTACAACTATGGAAGGGGCAGGTTCGAGGCGGAGTCACCTAGTGCAG,5170 fluorescence intensity (a.u.)
14,TATAAATTTAGTCAAATTTAAAGCAGTTTGATTTTGACCACGGAGTCACCTAGTGCAG,26800 fluorescence intensity (a.u.)
15,ATTGATTATGCCATGATTGGATCTTGGCACAGTGCTCTGCCGGAGTCACCTAGTGCAG,60300 fluorescence intensity (a.u.)
16,TTCCGATTATTATTTGTATTTATTAATTTAGGATTTCTCTCGGAGTCACCTAGTGCAG,8170 fluorescence intensity (a.u.)
17,TTATTTGACACAATGCGATTGAATTGGGGTGCAGGAGTATCGGAGTCACCTAGTGCAG,6780 fluorescence intensity (a.u.)
18,CAAGATTTTAATAAATGCATAATTTTATGAATCGCATAGACGGAGTCACCTAGTGCAG,7290 fluorescence intensity (a.u.)
19,CCCACATGCCAGACTGATTGCCAGTCATGAGCAAGGGTCCCGGAGTCACCTAGTGCAG,23900 fluorescence intensity (a.u.)
20,ATCCTTATTTGATTCCTGATCAAATTAATACTGCTGCTTTCGGAGTCACCTAGTGCAG,3200 fluorescence intensity (a.u.)
21,ATTAATTGATTGGATTGGTTGTGTGCATTATTTCATCTAACGGAGTCACCTAGTGCAG,65200 fluorescence intensity (a.u.)

# Reference: article PMC7819943, “Rice protein-binding microarrays: a tool to detect cis-acting elements near promoter regions in rice”
